# Data as given in publication PMC12136788.
# The full ranking holds about 24,000 sequences; the median of “enrichment r” is about 0.99, and the highest 2% start at about 3.7. These entries were drawn from the full list.
# T1: UNK ZnF1-3 (human, UniProt Q9C0B0 31-174)
# T1 sequence: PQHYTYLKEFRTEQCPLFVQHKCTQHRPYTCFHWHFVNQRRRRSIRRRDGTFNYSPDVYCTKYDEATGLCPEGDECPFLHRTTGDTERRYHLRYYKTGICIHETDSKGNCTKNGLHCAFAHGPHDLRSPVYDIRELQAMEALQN
# B1: 171526625_171526745_1071_3pUTR_ENSG00000117523_ENST00000495585|human|control|control (ssRNA)
# RNA: GGGAGUUCUACAGUCCGACGAUCAGGUUAUAGCUGCAGCUGAAGUAGAGGCUGGAACUGAAGCUGAGACUGAGGCUGAGGCUGAAACUGGAGCUAAGGGUGAGGCUGGAACUGGAGCUGAGGUUGAGGCCAGAACUGGAGCUACAACAGAGGAUUGAGCAUCA
# B2: chr13:108516651:108516652:-_ENSMUSG00000032846_ENSMUST00000105097|mus_hu|motif|central (ssRNA)
# RNA: GGGAGUUCUACAGUCCGACGAUCAUCAUGCGCCAUUAAGAAGGUCUCUCGGGCUUUGCUGAGGAACUCUAUAAACUCACGGUAGUGCCGAGGACUGAUGUGUGUGAGCCGUGAGUGCGUUGUGUUGAUGUAGGCCCCGAUCGUCAACAGAGGAUUGAGCAUCA
# B3: 138058577_138059462_3783_3pUTR_ENSMUSG00000041642_ENSMUST00000075164|mouse|control|control (ssRNA)
# RNA: GGGAGUUCUACAGUCCGACGAUCGGCCAGGGACUUGGUGAUGUUCUUGGUAGAGCUGUCCAAUGGGGGUCCUAGGCACUCCGCAGACACGGCCUUCAUCUGUGCGGAUAGCUUGGGCUCACCCUUGAACUUGAAGUCAUCGUGCAACAGAGGAUUGAGCAUCA
# B4: chr12:39756943:39756944:-_ENSG00000139116_ENST00000544797|hu_mus|hu_hu_hu_mus_False|28_38 (ssRNA)
# RNA: GGGAGUUCUACAGUCCGACGAUCGGUUUGGCUGUUACCCCCAAGGGAAUCCUGCAAGAGUCUUGUCAGCUUAGAGUCUCUGUAAGGGACAUGGGUGGCCCUCUUGCUCUUGUCUCCCAAGGCGCUGAUUACAUUCCCAAGAGCCAACAGAGGAUUGAGCAUCA
# B5: chr2:73467608:73467609:+_ENSG00000135624_ENST00000258091|hu_mus|FALSE|FALSE (ssRNA)
# RNA: GGGAGUUCUACAGUCCGACGAUCAUCCUGGGACUUGGCUAUGUCCACUAAAGUCUUUGCUGCAGGAUGGACAACAUCGAGGAGUUUCAGAAUUGUGGCCCCAUCAUUAGAUAUUGUUGCUUUGCCUCGGCCAUCCACAAUAAGCAACAGAGGAUUGAGCAUCA
# B6: chr2:160604994:160604995:+_ENSG00000136536_ENST00000409591|hu_mus|motif|central (ssRNA)
# RNA: GGGAGUUCUACAGUCCGACGAUCUCUUGAAGACUCAUCCCUUCCCUCUCGCCUCCUUCUCGAGAACAAAGGUGUGCAUCGGUUUCGGAGUGAAGAAGACAACCAUGGUCCUGAAUUUCUACCUUCUGAUUCUUGGUUAAAAUUCAACAGAGGAUUGAGCAUCA
# B7: chr11:64571133:64571134:-_ENSG00000133895_ENST00000312049|hu_hu|motif|central (ssRNA)
# RNA: GGGAGUUCUACAGUCCGACGAUCCUGAAAAAUAAAUCUAUGUACAAAACAGGAAGAGAUCAGGCUCUUGUCACCCACUCCGGACCCUCUGCAGAUUUCCUCCGGGAUGCUCCGAGAUGGGCUGGACCUCUGGGAGGUUCCCAGCAACAGAGGAUUGAGCAUCA
# B8: chr10:93459826:93459827:-_ENSMUSG00000036099_ENSMUST00000119818|mus_mus|motif|central (ssRNA)
# RNA: GGGAGUUCUACAGUCCGACGAUCUCCCCACACCAGCCAGGAGGACACAAUCCAGCACGUGGGAAACAUGAUGAGCAAACGGAUGAAGGCAAACAGCAGCGAGACAUCCCAAGUGUUCGGGGUUGCCAGGGAGCAGAGCGUUGGCAACAGAGGAUUGAGCAUCA
# B9: chr9:95013113:95013114:-_ENSG00000196305_ENST00000443024|hu_hu|hu_hu_hu_mus_False|1_48 (ssRNA)
# RNA: GGGAGUUCUACAGUCCGACGAUCCUCAGUCAGAAAGGGCGUGUAAGGGGCCAUCAGUCUGCACAGAGAAAGCAGGACACUGAACAGGGUUUCUAGGGCCAUGACACAGUCUUCCACCCCACUCUCACCCUUUAACCUUCUGCGCAACAGAGGAUUGAGCAUCA
# B10: chr16:75661828:75661829:-_ENSG00000065427_ENST00000302445|hu_hu|FALSE|FALSE (ssRNA)
# RNA: GGGAGUUCUACAGUCCGACGAUCUAUUAUUUUCUAGACAGAAGUGCCAACUGUUGUGCUUUCCAGUGUAUCAGUGGUUGCUACAUUCUCCUUCUUGUCUUCGGGUUUCAUGGCAGGAAACAGAAGUACUUCCUUGAUGUUGUUCAACAGAGGAUUGAGCAUCA
# B11: chr11:29608675:29608676:+_ENSMUSG00000020458_ENSMUST00000102843|mus_mus|motif|central (ssRNA)
# RNA: GGGAGUUCUACAGUCCGACGAUCCUCUGUAUCAGAAGGAAGUUUUUCCUCUGCUUCUUUCGUAAGUACUUUGGGUUUAACGGUGUUGCCCAUUUCUAUUUGAGAUUCCAAAGCAGAAACAUUUGGAAGCAAUAAGGGCACCUUCAACAGAGGAUUGAGCAUCA
# B12: 136535675_136535795_2550_CDS_ENSMUSG00000030213_ENSMUST00000032335|mouse|control|control (ssRNA)
# RNA: GGGAGUUCUACAGUCCGACGAUCCUGAGGCUGAGAGGUCACGGCAACGGGCACAUGCAGGAUCACUGGCAAGGGCUGCAGAGAGAUUGUAGGCUGAGGGGUCCCACUAGGCACCUGAGUAGUGGCAACUACGGUGGCUGUGCUCAACAGAGGAUUGAGCAUCA
# B13: chr7:102952668:102952669:+_ENSG00000105819_ENST00000453466|hu_hu|motif|central (ssRNA)
# RNA: GGGAGUUCUACAGUCCGACGAUCCUGUUUAAAAUCUGGUAGUUGCUUAAUGGGACCAACAGCAGCAAUAGCUGGACUCCGGUUAUAAAUGUAUUUGGUACAUACUUCUCGAAUUGUCUCAGCAUUCACAGCAUCAAUUCUUGCCAACAGAGGAUUGAGCAUCA
# B14: chr2:120799606:120799607:+_ENSG00000115109_ENST00000263713|hu_hu|motif|central (ssRNA)
# RNA: GGGAGUUCUACAGUCCGACGAUCGUACAUAAUCUGAUCAAACAACUCUUGUCCUUUGGCUUUUUUUGGCAAGUCCACACGGACAUCAGUACCAUCCAGAAGGGACACCCGACACGUGAUGAUGGACUUAGAAUCUCCAGCUGCCAACAGAGGAUUGAGCAUCA
# Target: T1, UNK ZnF1-3
# Experiment: nsRBNS (natural sequence RNA bind-n-seq); RBNS binding buffer (assumed for nsRBNS): 25 mM Tris pH 7.5, 150 mM KCl, 3 mM MgCl2, 0.01% Triton X-100, 500 ug/ml BSA, 20 U/ml SUPERase-In, 4 C; UNK is unkempt and MSI1 is Musashi-1; names of the RNAs are library labels; protein concentration not given here; high values mean tight binding
row,Binder,binding signal [enrichment R]
1,B1,2.07
2,B2,0.756
3,B3,0.657
4,B4,0.802
5,B5,0.992
6,B6,0.976
7,B7,0.877
8,B8,2.05
9,B9,0.937
10,B10,0.567
11,B11,0.539
12,B12,1.73
13,B13,1.15
14,B14,0.976
